Data on 40 compounds can be found in PubChem BioAssay (EPA / NIEHS).

The structures appear in SMILES notation. The source made the active and inactive calls. How the source made its calls: active means hit-call score of the fitted dose curve at least 0.9, where 1 is the maximum; inactive means score below 0.9.

Read-out in this assay: Phosphatase and tensin (PTEN), PTEN (gene 5728)
Briefly: LTEA_HepaRG_PTEN: Life Technologies and Expression Analysis (LTEA) Assay for Phosphatase and tensin (PTEN) using HepaRG (AID 2283523). The following applies: mRNA level, 48 h; actives raise or lower the signal. On the procedure: LTEA_HepaRG is a cell based, multiplexed-readout assay that uses HepaRG, a human liver cell line, with measurements taken at 48 hours after chemical dosing on a 96-well plate.LTEA_HepaRG_PTEN is one of 102 assay component(s) measured in the LTEA HepaRG cell culture assay. It is a marker of Cell proliferation, survival, death.Data from the assay component LTEA_HepaRG_PTEN was analyzed into 1 endpoint. This assay endpoint, LTEA_HepaRG_PTEN, was analyzed with bidirectional fitting relative to DMSO as the negative control and baseline of activity. Using a type of inducible reporter, measures of mRNA induction for gain or loss-of-signal activity can be used to understand regulation of transcription factor activity. To generalize the intended target to other relatable targets, this assay endpoint is annotated to the phosphatase intended target family, where the subfamily is dual-specific phosphatase.
A total of 1060 chemcials from the ToxCast library were tested in eight-point concentration-response experiments. Cell culture and cytotoxicity assays were conducted at Thermo Fisher Scientific's Custom Services facility (Madison, WI). A single lot of human HepaRG cells (Thermo Fisher Scientific, Frederick, MD) was used for the cell culture experiments. 96-well format collagen type I coated plates of human HepaRG cells were prepared using established methods. Briefly, cryopreserved HepaRG cells were thawed, plated at a density of approximately 100,000 cells/well in HepaRG Thaw, Plate, and General Purpose media (HPRG770, Thermo Fisher Scientific), and incubated for 48 hours. 0.5% DMSO was selected as vehicle control to balance the requisite need of DMSO in HepaRG cultures to maintain differentiation (for example, baseline metabolism, proportions of hepatocytes vs. cholangiocytes), while enabling further hepatic receptor pathway activation (for example, PXR and CAR) in response to chemical exposure. 48 hours after plating, the culture medium was replaced with HepaRG Serum-Free Incudtion Media. Cells were exposed to each test chemical in duplicate and maintained in CO2 incubators for another 48 hours. Chemical plates were thawed to room temperature and 200x concentrations of treatment groups were prepared. 8-point conentration-reponse curves were made with the highest exposure at 100 uM, followed by half-log dilutions, all in 0.5% DMSO. Each test plate contained variouse controls, induction positive controls (1mM phenobarbital), cytotoxicity positive controls ([…] aflatoxin B1), vehicle controls (0.5% DMSO), and total lysis controls (0.5% DMSO). Cell morphology images were taken using an Essen IncuCyte FLR automated microscope, with six 96-well plates imaged in about 24 minutes. Images were captured and exported and JPEG files. Spent culture media was transfered to black-well plates for the LDH assay, and remaining media was sorted at -80 C for later use. Cells were treated with RLT buffer and frozen until shipped for gene expression analysis. Total RNA was isolated from the cell suspension in 75 uL of Buffer RLT (Qiagen, Germantown, MD 20874) by Quintiles/Expression Analysis (Durham, NC) using a custom isolation procedure. Total RNA from each plate well was transferred to a preamplification plate. Fluidigm's 96.96 Dynamic ArrayTM (Fluidigm, Amsterdam, the Netherlands) technology was used for gene expression analyses by quantitative reverse transcription polymerase chain reaction (qRT-PCR, performed by Quintiles/Expression Analysis, Durham, NC)89. Standard TaqManTM Assays (Applied Biosystems/ThermoFisher Scientific, Foster City, CA) were used to assess the expression of 93 genes selected based on their selectivity and sensitivity to important hepatic receptors known to be modulated by environmental chemicals; importance in human hepatocyte functionality; and hepatotoxicity. […]
Regarding `CCOP(=S)(OCC)Oc1cc(C)nc(C(C)C)n1`, the call was inactive.
Regarding `CNC(=O)Oc1cccc2c1OC(C)(C)O2`, the outcome was inactive.
Regarding `O=c1ccc(=O)[nH][nH]1`, the call was inactive.
Still for that read-out and setting: as for `CCc1cnc(C2=NC(C)(C(C)C)C(=O)N2)c(C(=O)O)c1` (stereo not given), the entry is “inactive”.
For orientation: AC50 means the midpoint of the concentration-response curve, whichever way the signal moves. On to `CC[C@H](C)[C@H]1O[C@]2(C=C[C@@H]1C)C[C@@H]1C[C@@H](C/C=C(\C)[C@@H](O[C@H]3C[C@H](OC)[C@@H](O[C@H]4C[C@H](OC)[C@@H](NC)[C@H](C)O4)[C@H](C)O3)[C@@H](C)/C=C/C=C3\CO[C@@H]4[C@H](O)C(C)=C[C@@H](C(=O)O1)[C@]34O)O2`, for which the half-maximal activity concentration (AC50) was 23.5 µM (active).
On to `CCOP(=O)(SC(C)CC)N1CCSC1=O` (stereo not given), for which the outcome was inactive.
On the same count and under the same terms, as for `CCOP(=S)(Oc1cnc(C(C)(C)C)nc1)OC(C)C` (stereo not given), the entry is “inactive”.
For `C#CC(C)(C)NC(=O)c1cc(Cl)cc(Cl)c1`, the result was inactive.
Consider `COc1ccc(C(=CC(=O)N2CCOCC2)c2ccc(Cl)cc2)cc1OC`, for which the outcome was inactive.
Still for that read-out and setting: as for `CC(COc1ccc(Oc2ccccc2)cc1)Oc1ccccn1` (stereo not given), the entry is “inactive”.
The same measure, in the same setting: in the case of `CCC(CC)Nc1c([N+](=O)[O-])cc(C)c(C)c1[N+](=O)[O-]` it was “inactive”; in that of `CCCCN(CC)c1c([N+](=O)[O-])cc(C(F)(F)F)cc1[N+](=O)[O-]`, “inactive”.
For `CSc1nnc(C(C)(C)C)c(=O)n1N`, the compound was classed as inactive.
The same measure, in the same setting: as for `CCOP(=O)(OCC)Oc1cc(C)nc(C(C)C)n1`, the entry is “inactive”; as for `CC1=NNC(=O)N(/N=C/c2cccnc2)C1`, “inactive”.
On the same count and under the same terms, in the case of `CCCOc1nn(C(=O)NS(=O)(=O)c2ccccc2C(=O)OC)c(=O)n1C` it was “inactive”.
`CCOP(=S)(OCC)SCCSCC`: the call was inactive.
On to `CCOC(=O)COc1cc(-c2nn(C)c(OC(F)F)c2Cl)c(F)cc1Cl`, for which the outcome was inactive.
Same read-out and setting: in the case of `CC(C)N(C(=O)SCC(Cl)=C(Cl)Cl)C(C)C` it was “inactive”; in that of `CN1COCN(Cc2cnc(Cl)s2)C1=N[N+](=O)[O-]`, “inactive”; in that of `Cc1cc(C2CC2)nc(Nc2ccccc2)n1`, “inactive”.
Same read-out and setting: in the case of `COc1cc(OC)nc(Sc2cccc(Cl)c2C(=O)O)n1` it was “inactive”; in that of `CCOP(=S)(OCC)Oc1ccc2c(C)c(Cl)c(=O)oc2c1`, “inactive”.
The same measure, in the same setting: in the case of `Cc1nn(-c2cc(NS(C)(=O)=O)c(Cl)cc2Cl)c(=O)n1C(F)F` it was “inactive”.
As for `Nc1nc(N)nc(NC2CC2)n1`, the compound was classed as inactive.
Still for that read-out and setting: as for `CN(C)[C@@H]1C(=O)C(C(N)=O)=C(O)[C@@]2(O)C(=O)C3=C(O)c4c(O)cccc4[C@@](C)(O)[C@H]3[C@H](O)[C@@H]12`, the entry is “inactive”.
Still for that read-out and setting: in the case of `CN(C)C(=O)Nc1cccc(C(F)(F)F)c1` it was “inactive”; in that of `C#CCC1=C(C)C(OC(=O)C2C(C=C(C)C)C2(C)C)CC1=O` (stereo not given), “inactive”.
The same measure, in the same setting: as for `CCOC(=O)CC(SP(=O)(OC)OC)C(=O)OCC` (stereo not given), the entry is “inactive”; as for `CON=C(C(=O)OC)c1ccccc1CON=C(C)c1cccc(C(F)(F)F)c1`, “inactive”; as for `COc1cccc(C(=O)NN(C(=O)c2cc(C)cc(C)c2)C(C)(C)C)c1C`, “inactive”.
`Cc1ccn2nc(S(=O)(=O)Nc3c(F)cccc3F)nc2n1`: the compound was classed as inactive.
For the compound `CCCCSP(=O)(SCCCC)SCCCC`, the outcome was inactive.
Same read-out and setting: as for `COP(=O)(NC(C)=O)SC` (stereo not given), the entry is “inactive”; as for `CNC(=O)ON=C(C)SC`, “inactive”.
Consider `O=[N+]([O-])c1cc(C(F)(F)F)c(Cl)c([N+](=O)[O-])c1Nc1ncc(C(F)(F)F)cc1Cl`, for which the AC50 is 59.8 µM (active).
Regarding `CCCSP(=O)(OCC)SCCC`, the compound was called inactive.
The same measure, in the same setting: in the case of `CCOP(=S)(OCC)OC(Cl)C(Cl)(Cl)Cl` (stereo not given) it was “inactive”; in that of `C[N+]1(C)CCCCC1`, “inactive”; in that of `COP(=O)(OC)C(O)C(Cl)(Cl)Cl` (stereo not given), “inactive”.
